“And” between values parts separate entries of the source, which are not always exact repeats. Equal entries are not always repeated. Screen size: about 5,500 compounds; about 2,000 (36%) were called active. Another 18% or so got no clear call; they are omitted. No stated cut-off is given here; in the data, active means normalized growth mostly below about 0.91 (no sharp cut-off); inconclusive means no clear call, values can overlap the other calls; inactive means mostly above about 0.92. The list shows a part of the results.
Assay: chemical genetic growth profiling, strain panel (AID 1159580);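 further: tested at 20 µM; growth read once vehicle control cultures reached saturation at 30 °C; 1 = growth at the plate median or of vehicle wells; lower values mean less growth of the strain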
Details: S. cerevisiae deletion strains, growth OD

Measured: normalized growth

Cc1cn([C@H]2C[C@H](N=[N+]=[N-])[C@@H](CO)O2)c(=O)[nH]c1=O
inactive: locus YAL013W, strain DEP1, active compounds read low 1.01 | locus YAL021C, strain ccr4, active compounds read low 0.993 | locus YAL026C, strain drs2, active compounds read low 0.995 | locus YAL030W, strain snc1, active compounds read low 1 | locus YBL061C, strain skt5, active compounds read low 1 | locus YBR009C, strain hhf1, active compounds read low 1.02 | locus YBR021W, strain FUR4, active compounds read low 0.998 | locus YBR023C, strain chs3, active compounds read low 1 | locus YBR171W, strain sec66, active compounds read low 0.996 | locus YBR229C, strain ROT2, active compounds read low 1.01 | locus YBR231C, strain swc5, active compounds read low 1 | locus YBR279W, strain paf1, active compounds read low 0.979 | locus YCL011C, strain gbp2, active compounds read low 1.02 | locus YCL016C, strain dcc1, active compounds read low 0.965 | locus YCL029C, strain bik1, active compounds read low 1.01 | locus YCL069W, strain vba3, active compounds read low 0.99 | locus YCR088W, strain abp1, active compounds read low 0.995 | locus YDL005C, strain med2, active compounds read low 1 | locus YDL035C, strain GPR1, active compounds read low 1.01 | locus YDL040C, strain nat1, active compounds read low 0.994 | locus YDL074C, strain BRE1, active compounds read low 1.02 | locus YDL101C, strain DUN1, active compounds read low 1.01 | locus YDL134C, strain PPH21, active compounds read low 1 | locus YDL185W, strain tfp1, active compounds read low 1.01 | locus YDL192W, strain arf1, active compounds read low 1.01 | locus YDR001C, strain nth1, active compounds read low 0.994 | locus YDR069C, strain doa4, active compounds read low 1.01 | locus YDR101C, strain arx1, active compounds read low 1.02 | locus YDR137W, strain rgp1, active compounds read low 0.966 | locus YDR150W, strain NUM1, active compounds read low 1 | locus YDR159W, strain sac3, active compounds read low 0.971 | locus YDR162C, strain NBP2, active compounds read low 1 | locus YDR195W, strain ref2 0.983 | locus YDR297W, strain sur2, active compounds read low 1.02 | locus YDR318W, strain mcm21, active compounds read low 1 | locus YDR334W, strain swr1, active compounds read low 1.01 | locus YDR335W, strain msn5, active compounds read low 0.984 | locus YDR388W, active compounds read low 1 | locus YDR392W, strain spt3, active compounds read low 0.924 | locus YDR502C, strain sam2, active compounds read low 1.02 | locus YEL003W, strain gim4, active compounds read low 1.01 | locus YEL037C, strain rad23, active compounds read low 1 | locus YEL061C, strain CIN8 (second series), active compounds read low 0.999 | locus YEL061C, strain CIN8, active compounds read low 1 | locus YER015W, strain faa2, active compounds read low 0.997 | locus YER016W, strain bim1, active compounds read low 0.991 | locus YER110C, active compounds read low 1.02 | locus YER111C, strain swi4, active compounds read low 0.976 | locus YER155C, strain BEM2 (second series), active compounds read low 1 | locus YER155C, strain BEM2, active compounds read low 0.988 | locus YER167W, strain BCK2, active compounds read low 0.998 | locus YFR010W, strain ubp6, active compounds read low 1.01 | locus YGL078C, strain dbp3, active compounds read low 1.01 | locus YGL086W, strain mad1, active compounds read low 1 | locus YGL167C, strain pmr1, active compounds read low 1 | locus YGL173C, strain kem1, active compounds read low 1.01 | locus YGL227W, strain vid30, active compounds read low 0.996 | locus YGL240W, strain doc1, active compounds read low 1 | locus YGL248W, strain PDE1, active compounds read low 1.01 | locus YGL253W, strain hxk2, active compounds read low 0.981 | locus YGR078C, strain PAC10, active compounds read low 1.01 | locus YGR135W, strain pre9, active compounds read low 1.01 | locus YGR229C, strain SMI1, active compounds read low 1.01 | locus YGR252W, strain gcn5, active compounds read low 1.05 | locus YHR013C, strain ard1, active compounds read low 0.969 | locus YHR027C, strain rpn1, active compounds read low 1.03 | locus YHR030C, strain SLT2, active compounds read low 1 and 0.984 | locus YHR079C, strain IRE1 (second series), active compounds read low 0.998 | locus YHR079C, strain IRE1, active compounds read low 0.966 | locus YHR094C, strain hxt1, active compounds read low 1.01 | locus YHR129C, strain ARP1, active compounds read low 1 | locus YHR142W, strain chs7, active compounds read low 0.972 | locus YHR200W, strain rpn10, active compounds read low 1.01 | locus YIL066C, strain RNR3, active compounds read low 1.01 | locus YIL073C, strain SPO22, active compounds read low 1.05 | locus YIL125W, strain kgd1, active compounds read low 1.01 | locus YIR030C, strain dcg1, active compounds read low 1 | locus YJL092W, strain hpr5, active compounds read low 1.01 | locus YJL095W, strain BCK1 (second series), active compounds read low 1.01 | locus YJL095W, strain BCK1, active compounds read low 1.01 and 0.973 | locus YJL115W, strain asf1, active compounds read low 1 | locus YJL129C, strain trk1, active compounds read low 0.948 | locus YJL134W, strain LCB3, active compounds read low 0.999 | locus YJL154C, strain vps35, active compounds read low 0.998 | locus YJL164C, strain tpk1, active compounds read low 0.981 | locus YJL166W, strain qcr8, active compounds read low 1.03 | locus YJL168C, strain set2, active compounds read low 0.999 | locus YJL187C, strain SWE1 (second series), active compounds read low 1.01 | locus YJL187C, strain SWE1, active compounds read low 1.01 | locus YJR043C, strain POL32, active compounds read low 1.02

— PubChem BioAssay AID1159580 (chemical genetic matrix, 2015)
